A short description of this assay: chemical genetic growth profiling, strain panel (AID 1159580).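 Further: tested at 20 µM; growth read once vehicle control cultures reached saturation at 30 °C; 1 = growth at the plate median or of vehicle wells; lower values mean less growth of the strain.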 The settings on record: growth OD.
[1] abbreviates: S. cerevisiae deletion strains, locus YAL013W, strain DEP1, active compounds read low.
Where [2] appears, read: S. cerevisiae deletion strains, locus YBR229C, strain ROT2, active compounds read low.
The mark [3] stands for this setting: S. cerevisiae deletion strains, locus YDL101C, strain DUN1, active compounds read low.
Setting [4] is: S. cerevisiae deletion strains, locus YDR150W, strain NUM1, active compounds read low.
The mark [5] stands for this setting: S. cerevisiae deletion strains, locus YEL061C, strain CIN8, active compounds read low.
[6] abbreviates: S. cerevisiae deletion strains, locus YGR078C, strain PAC10, active compounds read low.
Where [7] appears, read: S. cerevisiae deletion strains, locus YHR030C, strain SLT2, active compounds read low.
The mark [8] stands for this setting: S. cerevisiae deletion strains, locus YHR087W, strain rtc3, active compounds read low.
The mark [9] stands for this setting: S. cerevisiae deletion strains, locus YJR043C, strain POL32, active compounds read low.
Setting [10] is: S. cerevisiae deletion strains, locus YJR075W, strain HOC1, active compounds read low.
The mark [11] stands for this setting: S. cerevisiae deletion strains, locus YLR039C, strain RIC1, active compounds read low.
The mark [12] stands for this setting: S. cerevisiae deletion strains, locus YLR058C, strain SHM2 (second series), active compounds read low.
Setting [13] is: S. cerevisiae deletion strains, locus YLR085C, strain ARP6, active compounds read low.
Setting [14] is: S. cerevisiae deletion strains, locus YLR262C, strain YPT6, active compounds read low.
[15] abbreviates: S. cerevisiae deletion strains, locus YML094W, strain GIM5, active compounds read low.
Setting [16] is: S. cerevisiae deletion strains, locus YMR219W, strain ESC1, active compounds read low.
Setting [17] is: S. cerevisiae deletion strains, locus YMR263W, strain SAP30, active compounds read low.
Where [18] appears, read: S. cerevisiae deletion strains, locus YNL153C, strain GIM3, active compounds read low.
[19] abbreviates: S. cerevisiae deletion strains, locus YNL298W, strain CLA4 (second series), active compounds read low.
Setting [20] is: S. cerevisiae deletion strains, locus YNL322C, strain KRE1, active compounds read low.
The mark [21] stands for this setting: S. cerevisiae deletion strains, locus YNR030W, strain Alg12, active compounds read low.
The mark [22] stands for this setting: S. cerevisiae deletion strains, locus YOL006C, strain TOP1, active compounds read low.
[23] abbreviates: S. cerevisiae deletion strains, locus YPL055C, strain LGE1, active compounds read low.
[24] abbreviates: S. cerevisiae deletion strains, locus YPL241C, strain CIN2, active compounds read low.
[25] abbreviates: S. cerevisiae deletion strains, locus YPR135W, strain CTF4, active compounds read low.
Setting [26] is: S. cerevisiae strains, strain wild type, active compounds read low.
The mark [27] stands for this setting: S. cerevisiae deletion strains, locus YAL040C, strain CLN3, active compounds read low.
Where [28] appears, read: S. cerevisiae deletion strains, locus YCL061C, strain MRC1 (second series), active compounds read low.
Setting [29] is: S. cerevisiae deletion strains, locus YDR363W, strain ESC2, active compounds read low.
The mark [30] stands for this setting: S. cerevisiae deletion strains, locus YER002W, strain NOP16, active compounds read low.
Setting [31] is: S. cerevisiae deletion strains, locus YNL175C, strain NOP13, active compounds read low.
[32] abbreviates: S. cerevisiae deletion strains, locus YNL197C, strain WHI3, active compounds read low.
The mark [33] stands for this setting: S. cerevisiae deletion strains, locus YNL224C, strain SQS1, active compounds read low.
Setting [34] is: S. cerevisiae deletion strains, locus YOR083W, strain WHI5 (second series), active compounds read low.

About 2,000 (36%) of roughly 5,500 compounds were called active. Another 18% or so got no clear call; they are omitted. This is one part of the list. Unmarked numbers belong to inactive results. No stated cut-off is given here; in the data, active means normalized growth mostly below about 0.91 (no sharp cut-off); inconclusive means no clear call, values can overlap the other calls; inactive means mostly above about 0.92.

For the compound `O=C(O)C1C2CCC1C(O)C2` (stereo unspecified), the normalized growth runs as follows: under setting [1], 0.99; under setting [2], 1.02; under setting [3], 0.981; under setting [4], 1; under setting [5], 1.02; under setting [6], 0.998. The normalized growth runs as follows: under setting [7], 0.98; under setting [8], 0.99; (S. cerevisiae deletion strains, locus YJL187C, strain SWE1, active compounds read low) 1.02; under setting [9], 1; under setting [10], 1.02; under setting [11], 0.967. Moreover, the normalized growth was 1.02 under setting [12]; 1.03 under setting [13]; 0.968 under setting [14]; 1.01 under setting [15]; 0.998 under setting [16]; 0.998 under setting [17]. Further, the normalized growth is, setting by setting: (S. cerevisiae deletion strains, locus YMR307W, strain GAS1, active compounds read low) 1.01; under setting [18], 0.976; under setting [19], 1; under setting [20], 1; under setting [21], 1.01; under setting [22], 0.972. Further, the normalized growth was 1.03 under setting [23], 0.997 under setting [24], 0.979 under setting [25] and 0.967 under setting [26].
With `NC(=O)c1ncn(C2OC(CO)C(O)C2O)c1O` (stereo unspecified), the normalized growth was 1.01 under setting [1]; 1.01 under setting [27]; 1.01 under setting [28]; 1.01 under setting [29]; 1 under setting [30]; 0.998 (S. cerevisiae deletion strains, locus YNL128W, strain TEP1, active compounds read low). The normalized growth runs as follows: under setting [18], 1.02; under setting [31], 1; under setting [32], 1.01; under setting [33], 1; under setting [34], 1.02.
As for `Cc1onc(-c2c(Cl)cccc2Cl)c1NC(=O)O/N=C\c1ccc(N(C)C)cc1`, the normalized growth runs as follows: under setting [1], 0.807 (active); under setting [2], 0.975; (S. cerevisiae deletion strains, locus YCL061C, strain MRC1, active compounds read low) 0.994; under setting [3], 0.978; under setting [4], 0.693 (active); under setting [5], 0.338 (active). In addition, the normalized growth under setting [6] was 0.861 (active); the normalized growth under setting [7] was 0.12 (active); the normalized growth under setting [8] was 1.02; the normalized growth under setting [9] is 0.769 (active); the normalized growth under setting [10] was 1.04; the normalized growth under setting [11] was 0.865. Moreover, the normalized growth is, setting by setting: under setting [12], 0.992; under setting [13], 0.0906 (active); under setting [14], 0.956; under setting [15], 0.152 (active); under setting [16], 1.02; under setting [17], 0.78 (active). For the same compound, the normalized growth by setting is: under setting [18], 0.907 (active); under setting [19], 0.266 (active); under setting [20], 0.962; under setting [21], 0.357 (active); under setting [22], 0.25 (active); under setting [23], 0.624 (active). Further, the normalized growth reads like this: under setting [24], 0.44 (active); under setting [25], 0.698; under setting [26], 0.956.
For the compound `CC[C@@H](C)[C@H]1O[C@]2(CC[C@@H]1C)C[C@@H]1C[C@@H](C/C=C(\C)[C@@H](O[C@H]3C[C@H](OC)[C@@H](O[C@H]4C[C@H](OC)[C@@H](O)[C@H](C)O4)[C@H](C)O3)[C@@H](C)/C=C/C=C3\CO[C@@H]4[C@H](O)C(C)=C[C@@H](C(=O)O1)[C@]34O)O2`, the normalized growth is, setting by setting: under setting [1], 0.732 (active); under setting [27], 1.01; under setting [28], 0.948; under setting [29], 0.613 (active); under setting [30], 1.02; under setting [31], 1.01. The normalized growth is, setting by setting: under setting [32], 1.02; under setting [33], 0.993; under setting [34], 0.981; under setting [24], 0.869 (active).

The values are drawn from PubChem BioAssay AID1159580 (chemical genetic matrix, 2015).
